Results taken from paper PMC4336329 (PLoS ONE, 2015).
The whole screen tested about 310,000 compounds, of which about 14,000 (4.5%) showed an effect of 50% or more. Effects have a minus sign here. What follows is part of a selection rich in strong results, with near analogues and random picks from the rest.

Molecular target: human ether-à-go-go-related gene (hERG) potassium channel (human, UniProt Q12809)
Experiment: primary screen, population patch clamp on CHO cells stably expressing hERG; higher = less effect of the substance
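Also: peak tail current of the secondary pulse compared with the same well before compound.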

Chain of human ether-à-go-go-related gene (hERG) potassium channel (Q12809 whole entry, looked up): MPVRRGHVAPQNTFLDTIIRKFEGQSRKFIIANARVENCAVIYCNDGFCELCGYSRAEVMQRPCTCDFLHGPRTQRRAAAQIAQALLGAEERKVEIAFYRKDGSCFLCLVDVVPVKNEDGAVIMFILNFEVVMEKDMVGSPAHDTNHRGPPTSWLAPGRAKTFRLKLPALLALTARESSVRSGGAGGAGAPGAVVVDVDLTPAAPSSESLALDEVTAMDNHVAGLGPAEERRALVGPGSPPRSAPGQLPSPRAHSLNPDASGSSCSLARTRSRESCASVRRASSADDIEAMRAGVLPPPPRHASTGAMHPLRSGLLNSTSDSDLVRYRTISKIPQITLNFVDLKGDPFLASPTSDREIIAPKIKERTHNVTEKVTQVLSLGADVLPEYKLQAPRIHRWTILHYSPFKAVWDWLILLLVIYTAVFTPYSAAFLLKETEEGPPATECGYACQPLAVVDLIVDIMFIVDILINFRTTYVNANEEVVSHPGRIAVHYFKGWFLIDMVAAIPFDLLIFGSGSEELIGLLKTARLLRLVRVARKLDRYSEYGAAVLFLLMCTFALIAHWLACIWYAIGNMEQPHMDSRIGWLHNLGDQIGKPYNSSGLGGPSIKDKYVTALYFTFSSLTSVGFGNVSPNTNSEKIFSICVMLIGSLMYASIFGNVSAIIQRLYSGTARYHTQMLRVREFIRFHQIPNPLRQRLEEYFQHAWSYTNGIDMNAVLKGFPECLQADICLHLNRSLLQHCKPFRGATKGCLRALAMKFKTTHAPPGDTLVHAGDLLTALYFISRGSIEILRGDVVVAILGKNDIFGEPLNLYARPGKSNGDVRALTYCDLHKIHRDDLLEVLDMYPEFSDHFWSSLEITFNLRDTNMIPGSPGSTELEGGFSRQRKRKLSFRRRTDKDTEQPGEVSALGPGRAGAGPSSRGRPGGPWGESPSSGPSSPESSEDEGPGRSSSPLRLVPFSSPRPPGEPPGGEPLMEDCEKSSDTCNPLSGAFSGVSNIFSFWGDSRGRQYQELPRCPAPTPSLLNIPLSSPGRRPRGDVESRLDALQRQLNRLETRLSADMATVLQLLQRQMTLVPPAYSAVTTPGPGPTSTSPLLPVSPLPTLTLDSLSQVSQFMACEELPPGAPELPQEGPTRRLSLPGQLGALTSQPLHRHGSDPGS

Row | SMILES | hERG current change (%, negative = inhibition) at 10uM [%]
1 | C=CCN1C(=O)/C(=C\C=C2\N(C)c3ccccc3C2(C)C)SC1=S | 10.7
2 | COc1ccccc1NC(=O)CSc1nnc(CNC(=O)COc2ccc(Cl)cc2)o1 | -43.7
3 | Cc1ccc(NC(=O)c2ccc3c(c2)OCO3)cc1S(=O)(=O)N1CCOCC1 | -20.3
4 | Cc1ccccc1-c1ccc(Nc2ccc(N3CCOCC3)cc2)nn1 | -76
5 | CCOC(=O)C1CCN(C(=O)c2cc3c(=O)n4cccc(C)c4nc3s2)CC1 | -15.5
6 | C=CCn1cccc(C(=O)Nc2ccc(C)cc2)c1=O | -7.96
7 | COc1ccccc1C(=O)N1CCN(c2nc3cc(C)c(C)cc3cc2C#N)CC1 | -2.28
8 | COc1ccc(-n2c(CN3CCOCC3)nc3ccc([N+](=O)[O-])cc3c2=O)c(OC)c1 | -3.17
9 | Cc1sc2ncnc(N3CCC(C(=O)N(C)CC(=O)Nc4ccccc4Cl)CC3)c2c1C | -67.7
10 | CCCOc1cccc(-c2cc(C(=O)N/N=C/c3ccccn3)c3ccccc3n2)c1 | 0.224
11 | COc1cccc(N2CCN(Cc3nc4ccccc4c(=O)[nH]3)CC2)c1 | -18.9
12 | CCOC(=O)c1c(N2CCN(c3ccccc3)CC2)cc(C)nc1C.O=C([O-])C(=O)[O-] | -72
13 | O=C(Nc1cccc(-c2cscn2)c1)C1CCN(Cc2ccc(CO)o2)CC1 | -3.02
14 | CC1(c2ccccc2)CC(C)(C)N2C(=O)C(=O)c3cccc1c32 (stereo not drawn) | 19.6
15 | O=C(N/N=C/c1cccs1)c1ccco1 | 11.8
16 | CCc1ccccc1NC(=O)c1ccc(NS(C)(=O)=O)cc1 | -42.1
17 | COc1ccccc1NS(=O)(=O)NC(=O)c1cn(C)c2ccccc12 | 16.8
18 | COc1ccc2nc3oc(C(=O)N4CCC5(CC4)OCCO5)cc3cc2c1 | -16.5
19 | CC[C@]1(c2ccccc2)C(=O)N(C(=O)OC)N1C(=O)OC | 25.2

Row | SMILES | hERG current change (%, negative = inhibition) at 10uM [%]
20 | COc1ccc(-c2cc(=NCC(=O)O)c3ccccc3o2)cc1.[O-][Cl+3]([O-])([O-])O | -31.5
21 | COc1ccc(-c2nc3n(n2)C(c2cccnc2)C(C(N)=O)=C(C)N3)cc1 (stereo not drawn) | -17.3
22 | Cc1cc(=O)oc2cc(OCc3cc4c(cc3Cl)OCO4)ccc12 | 8.74
23 | CN1CCN(S(=O)(=O)c2cccc(C(=O)Nc3cc(C(N)=O)cc(C(N)=O)c3)c2)CC1 | 4.71
24 | Cl.Fc1ccc(C(c2nnnn2C2CCCC2)N2CCN(Cc3ccncc3)CC2)cc1 (stereo not drawn) | -24.8
25 | O=C(NCc1ccccc1CN1CCCC1)c1cccc(S(=O)(=O)Nc2ccc(F)cc2)c1 | -75.2
26 | CCCCSc1nnc([C@@H]2CCCN2C(=O)OC(C)(C)C)o1 | -12.2
27 | CCOc1ccc(N2C(=O)C3C(c4ccc(O)cc4)NC(CCSC)(C(=O)OC)C3C2=O)cc1 (stereo not drawn) | -12.3
28 | O=C(Nc1ccccn1)c1ccc2c(c1)S(=O)(=O)c1ccccc1C2=O | 6.46
29 | CCOC(=O)c1ccc(NC(=O)c2c(C)[nH]c(C(=O)OCC)c2C)cc1 | -6.95
30 | O=C(NC1CCCC1)C(c1ccncc1)N(Cc1ccccc1)C(=O)Cc1cccs1 (stereo not drawn) | -14.1
31 | CC(C)(C)NC(=O)CSc1nc2ccccc2c(=O)[nH]1 | 11.7
32 | CCCC(C)NC(=O)Cc1ccccc1[N+](=O)[O-] (stereo not drawn) | 2.52
33 | CCOC(=O)Cc1csc(NC(=O)/C=C/c2ccc(Cl)cc2)n1 | -9.29
34 | NC(=O)CN1CCN(c2ccccc2F)CC1 | 4.12
35 | CCn1c(C(C)NC(=O)Cc2ccccc2)nc2ccccc21 (stereo not drawn) | -2.26
36 | Cc1ccc(SC2=C(C(=O)O)CCCC2)cc1 | 4.25
37 | O=C(Cn1ncc2c([nH]c3ccccc32)c1=O)N1CCN(c2ccccc2F)CC1 | 1.65
38 | COc1ccc(NCC(=O)N/N=C/c2cc([N+](=O)[O-])ccc2N2CCCC2)cc1 | -7.82

Row | SMILES | hERG current change (%, negative = inhibition) at 10uM [%]
39 | COc1cc(NC(=S)N2CCN(S(=O)(=O)c3ccc(C)cc3)CC2)cc(OC)c1 | -4.7
40 | CCNCCC(=O)N1c2ccccc2Sc2ccc(NC(=O)OCC)cc21.Cl | -29.6
41 | Cc1ccc(-c2cn3nc(C)c(C)nc3n2)cc1 | -6.47
42 | COc1ccc2nc(NC(=O)C3COc4ccccc4O3)sc2c1 (stereo not drawn) | 0.282
43 | CC(C)CCCN1C(Nc2ccccc2)=NC[C@@H]1CC(C)C | -60.1
44 | CSc1ccc(CNCC(O)c2ccccc2)cc1.Cl (stereo not drawn) | -55
45 | CS(=O)(=O)c1nc(S(=O)(=O)c2ccc(Cl)cc2)c(N2CCOCC2)s1 | 12.1
46 | COCCOC1CCN(C(=O)c2cc(COc3ccc(-n4cncn4)cc3)on2)CC1 | -22.8
47 | C/C=C(/C)C(=O)OC1c2c(ccc3ccc(=O)oc23)OC(C)(C)C1OC(=O)/C(C)=C\C (stereo not drawn) | -12.3
48 | COCCn1c(SCC(=O)Nc2ccccc2OC)nnc1-c1ccco1 | -13.6
49 | COC(=O)c1c(NC(=O)CCCC(=O)O)sc2c1CCCCC2 | 12.2
50 | COc1ccc(C(=O)Nc2ccc3ccccc3n2)c(OC)c1OC | 17.8
51 | CC(=O)c1ccc(OCCNS(=O)(=O)c2ccc(-n3cnnn3)cc2)cc1 | -55.3
52 | CC12CCC(=O)N1C(C(=O)OCC(=O)Nc1cccc(Br)c1)CS2 (stereo not drawn) | 6.89
53 | CC(=O)c1cc(-c2ccccc2)n(CCC(=O)NC2CCCC2)c1C | 0.876
54 | Cn1nnc2ccccc2c1=O | 12.5
55 | Cc1ccc(F)cc1NC(=O)N1CCN(c2ccnc3cc(Cl)ccc23)CC1 | -67
56 | Cc1ccc(S(=O)(=O)NCC(=O)Nc2ccc3c(c2)OCO3)cc1 | 8.87
57 | C=CCC(=O)NC1CC(C)(C)Cc2c1cnn2-c1ccc(C)cc1 (stereo not drawn) | -69.7
